Reference: the supplement of paper PMC12645437, “Orthogonal IMiD-Degron Pairs Induce Selective Protein Degradation in Cells” (ACS Chemical Biology, 2025)
Whole data set: some 8,300 sequences, median “log2 fold change of degron read counts, EGFP-low vs EGFP+ sorted cells (limma voom), compound-induced degradation” near -1.1, cut for the highest 2% near 3.2. The entries come from a sample that favours the highest values as a whole.

T1: CRBN, Q96SW2
T1 chain: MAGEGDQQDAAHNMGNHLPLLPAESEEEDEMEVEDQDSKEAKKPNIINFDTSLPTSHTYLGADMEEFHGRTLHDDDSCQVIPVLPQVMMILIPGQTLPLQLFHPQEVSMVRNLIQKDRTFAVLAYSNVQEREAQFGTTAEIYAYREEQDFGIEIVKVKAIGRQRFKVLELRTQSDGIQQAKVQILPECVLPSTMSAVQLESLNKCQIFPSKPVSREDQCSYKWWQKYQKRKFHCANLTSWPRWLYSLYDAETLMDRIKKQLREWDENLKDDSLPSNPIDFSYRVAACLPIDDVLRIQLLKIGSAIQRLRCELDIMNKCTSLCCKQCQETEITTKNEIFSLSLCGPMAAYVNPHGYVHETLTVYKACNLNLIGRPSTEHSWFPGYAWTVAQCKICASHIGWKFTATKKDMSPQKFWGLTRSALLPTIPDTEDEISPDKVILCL


Biological target: T1, CRBN, Q96SW2
Assay: log2 fold change of degron read counts, EGFP-low vs EGFP+ sorted cells (limma voom), compound-induced degradation; higher = more compound-induced degradation of the degron-EGFP fusion; degrons are variants of IKZF1/3 zinc finger 2; compound dose not given here
Details: Jurkat, 18 h
[1] = compound: compound 19 (5-tert-butyl-thalidomide)
[2] = compound: compound 22 (5-morpholino-thalidomide)
[3] = compound: compound 33 (diphenyl IMiD analogue)
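Note: pooled lentiviral library of zinc finger degron-EGFP fusions in mCherry-positive Jurkat cells, FACS-sorted after compound exposure, with degron abundance counted by next-generation sequencing.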

Sequence | log2 fold change of degron read counts [1] | log2 fold change of degron read counts [2] | log2 fold change of degron read counts [3] | log2 fold change of degron read counts (compound: thalidomide)
FECDQCGAYFTQKGNLLRHIKL [46F_47E_49D_50Q_52G_53A_54Y_55F_67L_, Q9UKT9] | -2.99 | -3.59 | -2.13 | -2.26
FGCDQCGATFTQKGNLLRHIKL [46F_47G_49D_50Q_52G_53A_54T_55F_67L_, Q9UKT9] | -1.78 | -2.27 | -1.3 | -2.71
FWCEICGAFFTQKGNLLRHIKL [46F_47W_49E_50I_52G_53A_54F_55F_67L_, Q9UKT9] | 3.03 | 3.13 | 2.12 | -0.452
FTCPICGAIFTQKGNLLRHIKL [46F_47T_49P_50I_52G_53A_54I_55F_67L_, Q9UKT9] | -0.365 | 1.34 | 2.33 | 2.71
FFCDICGALFTQKGNLLRHIKL [46F_47F_49D_50I_52G_53A_54L_55F_67L_, Q9UKT9] | 2.27 | 1.43 | 0.356 | -1.44
FKCPVCGAEFTQKGNLLRHIKL [46F_47K_49P_50V_52G_53A_54E_55F_67L_, Q9UKT9] | -1.33 | -1.7 | -2.52 | -0.999
FNCNICGAAFTQKGNLLRHIKL [46F_47N_49N_50I_52G_53A_54A_55F_67L_, Q9UKT9] | 1.61 | 0.951 | 0.00357 | -0.128
LNCPICGFHCTQKGNLLRHIKL [46L_47N_49P_50I_52G_53F_54H_55C_67L_, Q9UKT9] | 1.34 | 0.56 | 0.934 | 1.12
LVCPICGFHCTQKGNLLRHIKL [46L_47V_49P_50I_52G_53F_54H_55C_67L_, Q9UKT9] | 0.161 | 2 | 1.81 | 2.57
LQCPICGFHCTQKGNLLRHIKL [46L_47Q_49P_50I_52G_53F_54H_55C_67L_, Q9UKT9] | 0.55 | 1.17 | 1.51 | 3.3
LYCPICGFHCTQKGNLLRHIKL [46L_47Y_49P_50I_52G_53F_54H_55C_67L_, Q9UKT9] | 3.13 | 3.49 | 2.61 | 1.83
LHCPICGFHCTQKGNLLRHIKL [46L_47H_49P_50I_52G_53F_54H_55C_67L_, Q9UKT9] | 2.33 | 2.45 | 2.55 | 1.95
LECPICGFHCTQKGNLLRHIKL [46L_47E_49P_50I_52G_53F_54H_55C_67L_, Q9UKT9] | -0.151 | -0.655 | 1.91 | 2.84
LDCPICGFHCTQKGNLLRHIKL [46L_47D_49P_50I_52G_53F_54H_55C_67L_, Q9UKT9] | 1.47 | 0.38 | 0.522 | 1.41
LMCPICGFHCTQKGNLLRHIKL [46L_47M_49P_50I_52G_53F_54H_55C_67L_, Q9UKT9] | 0.0156 | 1.21 | 2.51 | 2.06
LWCPICGFHCTQKGNLLRHIKL [46L_47W_49P_50I_52G_53F_54H_55C_67L_, Q9UKT9] | 2.74 | 3.54 | 2.74 | 1.65
LFCPICGFHCTQKGNLLRHIKL [46L_47F_49P_50I_52G_53F_54H_55C_67L_, Q9UKT9] | 2.94 | 3.37 | 2.6 | 1.88
LTCPICGFHCTQKGNLLRHIKL [46L_47T_49P_50I_52G_53F_54H_55C_67L_, Q9UKT9] | 1.1 | 2.57 | 2.47 | 2.78
LSCPICGFHCTQKGNLLRHIKL [46L_47S_49P_50I_52G_53F_54H_55C_67L_, Q9UKT9] | 2.37 | 2.02 | 2.39 | 2.28
